Assay results reported in PubChem BioAssay (NCATS).
Several values for one entry are separate records, joined by “and”; a condition that tells them apart may be missing. Equal values may be shown once. Results filed as inconclusive are left out. Where a call stands in place of a potency, no number is given. Activity calls are given as the source filed them. Unless noted, calls come from the whole dose curve.

Assays:
[1] = molecular target: Estrogen receptor (Homo sapiens) (UniProt P03372); assay: qHTS assay for small molecule antagonists of estrogen receptor alpha signaling (AID 588513; active = well fitted curve in the direction sought with a large enough effect in the signal ratio, with a control signal flat, not every such curve was filed as active; the % refers to the signal ratio)
Estrogen receptor (Homo sapiens), sequence (P03372 whole entry, looked up): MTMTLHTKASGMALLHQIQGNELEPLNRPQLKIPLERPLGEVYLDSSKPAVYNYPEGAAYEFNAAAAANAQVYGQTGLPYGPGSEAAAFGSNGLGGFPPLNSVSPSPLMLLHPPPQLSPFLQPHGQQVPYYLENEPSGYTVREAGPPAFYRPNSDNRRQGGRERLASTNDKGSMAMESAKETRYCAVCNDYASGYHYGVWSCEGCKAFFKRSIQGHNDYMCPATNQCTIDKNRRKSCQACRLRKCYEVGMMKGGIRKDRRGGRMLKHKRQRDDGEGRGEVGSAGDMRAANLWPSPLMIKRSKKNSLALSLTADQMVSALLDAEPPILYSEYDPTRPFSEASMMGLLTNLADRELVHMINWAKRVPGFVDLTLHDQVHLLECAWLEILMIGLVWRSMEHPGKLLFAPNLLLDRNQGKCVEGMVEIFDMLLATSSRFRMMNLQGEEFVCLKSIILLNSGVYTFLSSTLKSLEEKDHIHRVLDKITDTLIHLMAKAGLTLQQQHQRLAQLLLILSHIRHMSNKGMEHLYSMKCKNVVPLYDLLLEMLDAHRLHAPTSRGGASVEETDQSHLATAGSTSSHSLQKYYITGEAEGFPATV
Procedure, shortened: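 Fluorescence from CCF4 substrate after 2 h at room temperature gave reporter activity; cells had been exposed to compound and 0.5nM 17-beta-estradiol for 18 h at 37 C. Hill-equation fitting yielded IC50 and maximal response.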

[2] = molecular target: Estrogen receptor (Homo sapiens) (UniProt P03372); assay: qHTS assay for small molecule agonists of estrogen receptor alpha signaling (AID 588514); note: nearly all actives have a fitted effect of over 70% in size
Procedure, shortened: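 EC50 and efficacy came from Hill fits of beta-lactamase reporter signal (CCF4 dye, 2 h at room temperature) scaled between DMSO and 20 nM 17-beta-estradiol. Agonist mode: HEK293 ER-alpha-UAS-bla cells in charcoal/dextran-stripped serum medium, 18 h compound exposure at 37 C.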

[3] = qHTS assay for small molecule antagonists of peroxisome proliferator-activated receptor delta signaling (AID 588535; active = well fitted inhibition curve with a large enough effect in the signal ratio, with a control signal flat, not every such curve was filed as active; the % refers to the signal ratio;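 for max response: cells co-treated with a PPAR-delta agonist as stimulator during compound exposure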); conditions: HEK293T PPARd-UAS-bla, beta-lactamase FRET ratio, 18 h; 460 nm channel
Procedure, shortened: (§1)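 Fluorescence from CCF4-loaded GeneBLAzer PPAR-delta-UAS-bla HEK293T cells (2 hrs RT loading) quantified reporter inhibition after an 18 hr, 37 C compound exposure across a titration.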

[4] = molecular target: Peroxisome proliferator-activated receptor delta (Homo sapiens) (UniProt Q03181); assay: as above
Peroxisome proliferator-activated receptor delta (Homo sapiens), sequence (Q03181 whole entry, looked up): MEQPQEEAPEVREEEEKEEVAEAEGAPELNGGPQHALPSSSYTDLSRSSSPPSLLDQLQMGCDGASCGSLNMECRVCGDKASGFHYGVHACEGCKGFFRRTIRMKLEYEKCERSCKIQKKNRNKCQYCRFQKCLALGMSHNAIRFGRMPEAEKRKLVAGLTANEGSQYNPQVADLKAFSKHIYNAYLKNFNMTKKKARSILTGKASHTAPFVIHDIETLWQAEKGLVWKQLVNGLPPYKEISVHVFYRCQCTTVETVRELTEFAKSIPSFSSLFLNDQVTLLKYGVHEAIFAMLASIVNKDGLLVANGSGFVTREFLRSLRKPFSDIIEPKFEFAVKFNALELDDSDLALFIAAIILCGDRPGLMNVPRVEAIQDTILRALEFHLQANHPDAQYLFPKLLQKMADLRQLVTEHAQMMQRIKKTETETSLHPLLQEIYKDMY
Procedure, shortened: as §1

[5] = molecular target: Vitamin D3 receptor (Homo sapiens) (UniProt P11473); assay: qHTS assay for small molecule agonists of vitamin D receptor signaling (AID 588543)
Vitamin D3 receptor (Homo sapiens), sequence (P11473 whole entry, looked up): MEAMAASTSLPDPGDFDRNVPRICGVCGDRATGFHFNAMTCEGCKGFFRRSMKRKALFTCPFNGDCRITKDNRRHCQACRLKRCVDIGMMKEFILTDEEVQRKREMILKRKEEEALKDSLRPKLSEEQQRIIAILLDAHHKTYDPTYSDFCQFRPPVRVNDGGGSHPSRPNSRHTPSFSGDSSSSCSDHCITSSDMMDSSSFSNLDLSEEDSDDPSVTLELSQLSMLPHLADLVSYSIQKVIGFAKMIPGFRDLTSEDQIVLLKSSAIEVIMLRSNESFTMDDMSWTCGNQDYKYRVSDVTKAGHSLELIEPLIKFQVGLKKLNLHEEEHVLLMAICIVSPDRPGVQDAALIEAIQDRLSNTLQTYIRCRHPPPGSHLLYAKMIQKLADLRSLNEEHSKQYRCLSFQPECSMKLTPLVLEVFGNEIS
Procedure, shortened: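 Reporter cells (HEK293T, VDR-UAS-bla) were seeded in medium with 2% charcoal-stripped serum and incubated 5 h, then compounds in concentration series were added for 16 h at 37 °C. Stimulation was scaled between DMSO basal and 50 nM 1α,25-dihydroxyvitamin D3.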

[6] = qHTS assay for small molecule agonists of retinoid X receptor alpha signaling (AID 588544); conditions: HEK293T RXRa-UAS-bla, beta-lactamase reporter, 18 h; 530 nm emission
[7] = molecular target: Retinoic acid receptor RXR-alpha (Homo sapiens) (UniProt P19793); assay: as above
Retinoic acid receptor RXR-alpha (Homo sapiens), sequence (P19793 whole entry, looked up): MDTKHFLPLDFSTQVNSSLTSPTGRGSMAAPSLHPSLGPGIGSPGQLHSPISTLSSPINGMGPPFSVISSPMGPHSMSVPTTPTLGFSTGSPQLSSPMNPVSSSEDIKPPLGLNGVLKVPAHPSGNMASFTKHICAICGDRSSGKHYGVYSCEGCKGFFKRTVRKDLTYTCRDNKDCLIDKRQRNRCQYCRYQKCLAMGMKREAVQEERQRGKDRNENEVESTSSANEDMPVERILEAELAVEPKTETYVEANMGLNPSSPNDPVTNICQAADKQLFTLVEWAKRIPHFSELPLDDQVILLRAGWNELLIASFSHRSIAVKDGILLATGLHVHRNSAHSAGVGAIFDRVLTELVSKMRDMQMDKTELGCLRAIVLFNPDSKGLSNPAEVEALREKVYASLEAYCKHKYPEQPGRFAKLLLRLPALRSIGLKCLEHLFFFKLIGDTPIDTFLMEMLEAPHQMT

[8] = qHTS assay for small molecule antagonists of retinoid X receptor alpha signaling (AID 588546); conditions: HEK293T RXRa-UAS-bla, beta-lactamase ratio, antagonist mode; measured here: W530 green channel, cytotoxicity proxy;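 note: cells stimulated with 9-cis-retinoic acid as agonist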
Procedure, shortened: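 Beta-lactamase reporter inhibition, read as CCF4 fluorescence ratio (ex 405, em 460/530 nm) after 2 h at RT. HEK293T UAS-bla cells, 2500/well, were stimulated with 9-cis-RA at 500 or 100 nM final alongside test compound for 18 h at 37 C.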

[9] = molecular target: Thyroid hormone receptor beta (Homo sapiens) (UniProt P10828); assay: qHTS assay for small molecule antagonists of thyroid hormone receptor beta signaling (AID 588547; active = well fitted inhibition curve with a large enough effect in the signal ratio, with a control signal flat, not every such curve was filed as active; the % refers to the signal ratio;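 note: cells stimulated with 0.4 nM T3 agonist during compound exposure; series mostly up to about 77 µM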); conditions: TR-UAS-bla HEK293, beta-lactamase ratio, antagonist mode, 18 h
Thyroid hormone receptor beta (Homo sapiens), sequence (P10828 whole entry, looked up): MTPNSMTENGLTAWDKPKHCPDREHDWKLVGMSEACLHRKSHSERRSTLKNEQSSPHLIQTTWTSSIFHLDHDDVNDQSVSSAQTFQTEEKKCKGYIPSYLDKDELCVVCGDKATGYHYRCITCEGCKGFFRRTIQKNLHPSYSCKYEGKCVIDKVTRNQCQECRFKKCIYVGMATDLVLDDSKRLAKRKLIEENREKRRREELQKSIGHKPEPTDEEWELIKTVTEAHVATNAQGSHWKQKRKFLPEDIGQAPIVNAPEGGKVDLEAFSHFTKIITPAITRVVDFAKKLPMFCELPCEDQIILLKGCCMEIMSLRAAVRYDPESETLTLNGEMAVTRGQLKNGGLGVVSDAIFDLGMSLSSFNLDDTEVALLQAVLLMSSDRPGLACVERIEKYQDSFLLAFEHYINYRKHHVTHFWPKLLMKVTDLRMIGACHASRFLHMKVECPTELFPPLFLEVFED
Procedure, shortened: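 TR-UAS-bla GripTite HEK293 cells in 2% charcoal/dextran FBS medium; compounds 0.59 nM to 92 uM with T3 at 0.4nM final, 18 h at 37 C. Beta-lactamase read by CCF4 fluorescence (460/530 nm); Hill fits gave IC50 and efficacy.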

[10] = molecular target: Bile acid receptor (Homo sapiens) (UniProt Q96RI1); assay: qHTS assay for small molecule antagonists of farnesoid X receptor signaling (AID 588526)
Bile acid receptor (Homo sapiens), sequence (Q96RI1 whole entry, looked up): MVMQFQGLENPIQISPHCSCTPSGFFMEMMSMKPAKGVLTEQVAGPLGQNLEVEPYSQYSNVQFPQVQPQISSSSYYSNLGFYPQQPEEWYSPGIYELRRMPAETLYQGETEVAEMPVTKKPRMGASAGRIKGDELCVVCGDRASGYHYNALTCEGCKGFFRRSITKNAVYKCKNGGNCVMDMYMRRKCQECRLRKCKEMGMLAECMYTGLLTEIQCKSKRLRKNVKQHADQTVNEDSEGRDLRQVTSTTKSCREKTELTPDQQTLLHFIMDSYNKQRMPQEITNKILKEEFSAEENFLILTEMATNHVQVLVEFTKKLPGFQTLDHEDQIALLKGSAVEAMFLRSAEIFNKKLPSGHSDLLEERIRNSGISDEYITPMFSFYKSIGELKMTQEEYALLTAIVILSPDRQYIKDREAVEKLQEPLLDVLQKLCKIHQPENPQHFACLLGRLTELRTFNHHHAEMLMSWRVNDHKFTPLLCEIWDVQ
Procedure, shortened: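 Antagonist mode: titrated compounds tested against chenodeoxycholic acid stimulation (normalized to 50 uM CDCA and DMSO) in GeneBLAzer HEK293T cells for 16 h. Beta-lactamase read by CCF4 fluorescence; IC50 from Hill fits.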

[11] = molecular target: Glucocorticoid receptor (Homo sapiens) (UniProt P04150); assay: qHTS assay for small molecule agonists of glucocorticoid receptor signaling (AID 588532; active = well fitted curve in the direction sought with a large enough effect in the signal ratio, with a control signal flat; the % refers to the signal ratio); conditions: HeLa MMTV-bla, beta-lactamase ratio, agonist, 18 h; stronger effect = higher value; percent of dexamethasone control, DMSO zero
Glucocorticoid receptor (Homo sapiens), sequence (P04150 whole entry, looked up): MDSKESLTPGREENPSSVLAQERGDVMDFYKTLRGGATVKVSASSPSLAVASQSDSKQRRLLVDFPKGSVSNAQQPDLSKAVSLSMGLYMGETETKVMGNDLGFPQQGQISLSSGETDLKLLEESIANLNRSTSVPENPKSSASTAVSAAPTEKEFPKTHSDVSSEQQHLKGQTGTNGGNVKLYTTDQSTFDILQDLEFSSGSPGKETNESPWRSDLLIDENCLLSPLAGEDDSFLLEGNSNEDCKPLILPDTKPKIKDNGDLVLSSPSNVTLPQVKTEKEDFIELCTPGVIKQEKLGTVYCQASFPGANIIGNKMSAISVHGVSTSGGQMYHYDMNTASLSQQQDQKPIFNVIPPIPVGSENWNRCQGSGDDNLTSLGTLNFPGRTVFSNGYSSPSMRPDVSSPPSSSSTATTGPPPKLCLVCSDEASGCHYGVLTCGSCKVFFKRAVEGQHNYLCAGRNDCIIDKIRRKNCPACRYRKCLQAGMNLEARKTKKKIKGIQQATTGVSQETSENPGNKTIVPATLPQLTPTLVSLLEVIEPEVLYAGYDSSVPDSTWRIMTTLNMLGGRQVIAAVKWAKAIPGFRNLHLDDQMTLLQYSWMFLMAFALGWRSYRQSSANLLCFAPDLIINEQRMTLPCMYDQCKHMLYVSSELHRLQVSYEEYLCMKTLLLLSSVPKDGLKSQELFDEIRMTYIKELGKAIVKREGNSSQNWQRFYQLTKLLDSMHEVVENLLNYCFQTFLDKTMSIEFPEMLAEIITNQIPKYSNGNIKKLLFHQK
Procedure, shortened: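 MMTV-bla HeLa beta-lactamase reporter cells in 1% charcoal/dextran FBS medium, compounds up to 92 uM for 18 h at 37 C, CCF4 readout; normalized to 0.1 uM dexamethasone (100%), EC50 and efficacy from Hill fits.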

[12] = molecular target: Glucocorticoid receptor (Homo sapiens) (UniProt P04150); assay: qHTS assay for small molecule antagonists of glucocorticoid receptor signaling (AID 588533; active = well fitted inhibition curve with a large enough effect in the signal ratio, with a control signal flat, not every such curve was filed as active; the % refers to the signal ratio;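 note: cells stimulated with 2 nM dexamethasone as agonist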)
Procedure, shortened: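 Antagonist-mode qHTS: compound titrations added to GRE-bla HeLa cells, then dexamethasone 2 nM final; 18 h, 37 C. CCF4 FRET fluorescence normalized to dexamethasone and DMSO; IC50 from Hill fit.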

[13] = molecular target: Peroxisome proliferator-activated receptor gamma (Homo sapiens) (UniProt P37231); assay: qHTS assay for small molecule agonists of peroxisome proliferator-activated receptor gamma signaling (AID 588536; active = well fitted curve in the direction sought with a large enough effect in the signal ratio, with a control signal flat, not every such curve was filed as active; the % refers to the signal ratio)
Peroxisome proliferator-activated receptor gamma (Homo sapiens), sequence (P37231 whole entry, looked up): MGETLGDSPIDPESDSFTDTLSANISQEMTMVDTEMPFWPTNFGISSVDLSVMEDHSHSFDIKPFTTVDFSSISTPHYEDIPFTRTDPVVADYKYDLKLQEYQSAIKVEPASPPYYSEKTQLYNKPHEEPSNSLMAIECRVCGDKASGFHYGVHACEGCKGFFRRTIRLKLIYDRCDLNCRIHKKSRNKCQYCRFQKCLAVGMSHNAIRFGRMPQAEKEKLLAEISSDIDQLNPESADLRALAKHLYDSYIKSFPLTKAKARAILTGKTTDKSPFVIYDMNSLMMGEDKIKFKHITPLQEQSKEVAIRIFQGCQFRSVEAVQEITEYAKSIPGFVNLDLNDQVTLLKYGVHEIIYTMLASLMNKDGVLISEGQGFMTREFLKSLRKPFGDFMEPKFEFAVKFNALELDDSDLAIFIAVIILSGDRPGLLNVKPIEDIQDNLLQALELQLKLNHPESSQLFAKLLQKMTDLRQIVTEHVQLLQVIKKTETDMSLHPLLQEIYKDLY
Procedure, shortened: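 This is an agonist-mode beta-lactamase reporter assay in HEK293 PPAR-gamma-UAS-bla cells with 1% charcoal/dextran FBS. Compound titrations ran 16 h at 37 C before CCF4 detection. EC50 and efficacy are Hill fits scaled to 2 uM rosiglitazone (100%) and DMSO basal.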

[14] = molecular target: Peroxisome proliferator-activated receptor gamma (Homo sapiens) (UniProt P37231); assay: qHTS assay for small molecule antagonists of peroxisome proliferator-activated receptor gamma signaling (AID 588537; active = well fitted inhibition curve with a large enough effect in the signal ratio, with a control signal flat, not every such curve was filed as active; the % refers to the signal ratio;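 note: reporter cells co-stimulated with 50 nM rosiglitazone agonist during compound treatment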)
Procedure, shortened: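 Fluorescence at 460 and 530 nm (405 nm excitation) reported beta-lactamase cleavage of CCF4 after 2 h room-temperature loading. HEK293 reporter cells in 1% charcoal/dextran-treated FBS had received compound and rosiglitazone for 16 h.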

[15] = molecular target: Thyroid hormone receptor beta (Homo sapiens) (UniProt P10828); assay: qHTS assay for small molecule agonists of thyroid hormone receptor beta signaling (AID 588545)
Procedure, shortened: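 Agonist-mode beta-lactamase reporter assay, HEK 293 cells, 2% charcoal/dextran FBS; cells plated 4 hrs, compound 18 hrs at 37 C, CCF4 2 hrs RT. Normalized to 10 nM T3 (100%) and DMSO (0%); Hill fit gives EC50, efficacy.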

[16] = qHTS for Inhibitors of ATXN expression: Validation (AID 588378; active = well fitted curve in the direction sought with a large enough effect; an effect the other way counts as inactive or inconclusive; note: potency is the fitted concentration of half-maximal effect; nearly all actives have a fitted effect of over 75% in size)
Procedure, shortened: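 Compounds were pinned onto attached HEK293 cells carrying an ATXN2-firefly luciferase construct and incubated 24 hrs at 37 degrees C. Each well then received a fluorescent viability reagent followed by luciferase substrate for end-point luminescence.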

[17] = molecular target: Androgen receptor (Homo sapiens) (UniProt P10275); assay: qHTS assay for small molecule agonists of androgen receptor signaling (AID 588515; active = well fitted curve in the direction sought with a large enough effect in the signal ratio, with a control signal flat; the % refers to the signal ratio); conditions: AR-UAS-bla HEK293, beta-lactamase ratio, agonist 16 h; stronger effect = higher value
Procedure, shortened: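 Stimulation of an AR-responsive β-lactamase reporter in GripTite HEK293 cells was measured after 16 h compound exposure at 37 °C, via CCF4 fluorescence after 2 h RT. EC50 from Hill fits, normalized to R1881 at 30 nM.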

[18] = molecular target: Androgen receptor (Homo sapiens) (UniProt P10275); assay: qHTS assay for small molecule antagonists of androgen receptor signaling (AID 588516; active = well fitted curve in the direction sought with a large enough effect in the signal ratio, with a control signal flat, not every such curve was filed as active; the % refers to the signal ratio)
Procedure, shortened: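 Cells were plated and incubated 5 h, compounds added in titration, then R1881 (10 nM final) as agonist. After 16 h at 37 C, CCF4 substrate was loaded for 2 h at room temperature and fluorescence measured.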

[19] = molecular target: DNA dC->dU-editing enzyme APOBEC-3G (Homo sapiens) (UniProt Q9HC16); assay: qHTS for inhibitors of Vif-A3G interactions: Validation (AID 588379; active = well fitted curve in the direction sought with a large enough effect; an effect the other way counts as inactive or inconclusive)
DNA dC->dU-editing enzyme APOBEC-3G (Homo sapiens), sequence (Q9HC16 whole entry, looked up): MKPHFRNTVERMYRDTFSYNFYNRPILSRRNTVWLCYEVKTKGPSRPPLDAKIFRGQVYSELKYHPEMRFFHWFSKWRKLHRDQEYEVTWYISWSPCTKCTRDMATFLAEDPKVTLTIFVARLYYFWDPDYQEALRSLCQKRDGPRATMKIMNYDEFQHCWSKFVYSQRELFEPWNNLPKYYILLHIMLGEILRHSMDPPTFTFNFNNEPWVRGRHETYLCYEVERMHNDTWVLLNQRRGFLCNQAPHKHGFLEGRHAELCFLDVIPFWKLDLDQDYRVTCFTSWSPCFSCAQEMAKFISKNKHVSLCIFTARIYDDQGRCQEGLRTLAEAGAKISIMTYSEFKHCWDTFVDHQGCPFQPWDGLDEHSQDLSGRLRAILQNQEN
Procedure, shortened: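 Yellow fluorescence (Ex 488, Em 500-530) of Vif-coexpressing HeLa A3G-eYFP cells, scanned by Acumen cytometer, reports blocked A3G degradation. Cells plated at 700/well overnight at 37 deg C before compound addition, then a further overnight compound incubation at 37 deg C.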

Structure (SMILES)	outcome [1]	outcome [2]	max response [3]	outcome [4]	outcome [5]	max response [6]	outcome [7]	max response [8]	activity change % (negative = inhibition) [9]	outcome [10]	activation [11]	outcome [12]	outcome [13]	outcome [14]	outcome [15]	Potency [16]	activation [17]	outcome [18]	outcome [19]
[Cl][In]([Cl])[Cl]	inactive	inactive	29.3%	inactive	inactive	-5.94%	inactive	-2.25%	2% (inactive)										
COc1ccccc1O	inactive	inactive	-6.63% and -4.79%	inactive	inactive	-7.45% and -9.73% and 7.42%	inactive	-10.5% and -8.87% and -4.21%	8.27% (inactive) and 8.42% (inactive) and 1.01% (inactive)	inactive	0.59% (inactive) and 4.92% (inactive) and -0.396% (inactive)	inactive	inactive	inactive	inactive				
Oc1cccc(O)c1	inactive		15.8%	inactive	inactive	-9.49%	inactive	-5.21%			1.81% (inactive)	inactive	inactive	inactive	inactive				
CCCCC(CC)COC(=O)c1ccccc1O (configuration not stated)	inactive	inactive	-34.6%	inactive	inactive	-12.2%	inactive	-3.04%	12.6% (inactive)		-10.3% (inactive)	inactive	inactive	inactive	inactive				
CC(CN1c2ccccc2Sc2ccccc21)N(C)C (configuration not stated)						10.3%	inactive		-18.5% (inactive)						inactive	17.8 µM (active)			
CCCCOC(=O)c1ccc(O)cc1			-14.2%	inactive	inactive	0.828% and -8.13%	inactive	-11.5% and -9.16%	-4.41% (inactive) and 2.19% (inactive)	inactive	-4.25% (inactive) and 1.71% (inactive)	inactive			inactive				
NCCNCCNCCNCCN					inactive	-10.7% and -8.96%	inactive	-6.87%	-25.9% (inactive) and -19% (inactive)		-3.86% (inactive) and -5.35% (inactive)	inactive		inactive	inactive		15.1% (inactive) and -3.31% (inactive)	inactive	
CN(C)CCCN1c2ccccc2Sc2ccc(Cl)cc21			-54.6%	inactive	inactive	-6.01%	inactive	-6.45%	-25.6% (inactive)	inactive	7.77% (inactive)		inactive		inactive				
CCCc1c(OCCCCc2nn[nH]n2)ccc(C(C)=O)c1O								22.4%		inactive	-8.74% (inactive)	inactive			inactive				
CC(O)COc1ccccc1 (configuration not stated)			6.24%	inactive	inactive	-14.5%	inactive	-7.54%	-6.45% (inactive)	inactive	-13.7% (inactive)	inactive	inactive	inactive	inactive		4.06% (inactive)	inactive	
Cc1cc2nc3c(=O)[nH]c(=O)nc-3n(C[C@H](O)[C@H](O)[C@H](O)CO)c2cc1C									-25% (inactive)		-14% (inactive)								
CN(C)CCC=C1c2ccccc2CCc2ccccc21		inactive	10%	inactive	inactive	20%	inactive								inactive				
CC1(C)[C@@H]2CC[C@@]1(C)C(=O)C2	inactive	inactive	5.89%	inactive	inactive	-8.55%	inactive	1.15%	-4.32% (inactive)		6.36% (inactive)	inactive			inactive				inactive
Cc1c(O)cccc1C(=O)N[C@@H](CSc1ccccc1)[C@H](O)CN1C[C@H]2CCCC[C@H]2C[C@H]1C(=O)NC(C)(C)C					inactive														
O=C1O[C@H]([C@@H](O)CO)C(O)=C1O			-14.8%	inactive		-15.9% and -7.94%	inactive	-3.01%	4.68% (inactive) and -9.73% (inactive)		1.61% (inactive) and 16.4% (inactive)	inactive	inactive	inactive	inactive				
NC(=O)N/N=C/c1ccc([N+](=O)[O-])o1		inactive	4.74%	inactive	inactive			1.55% and -8.19%	0.5% (inactive)		-5.85% (inactive) and -2.6% (inactive)	inactive	inactive		inactive				
